Records with an inconclusive call do not appear. Activity calls are given as the source filed them. Calls come from the whole dose curve; as a rule, active = well fitted curve in the direction sought with a large enough effect in the signal ratio, with a control signal flat (not every such curve was filed as active); inconclusive = small, poorly fitted or top-dose-only effect, or effect the other way, or a change in a side signal; inactive = no such curve, though single readings can be large or run the other way; the % refers to the signal ratio.
Each compound was assayed against Peroxisome proliferator-activated receptor gamma (Homo sapiens) (UniProt P37231) (assay: qHTS assay for small molecule agonists of peroxisome proliferator-activated receptor gamma signaling (AID 588536)). Details: HEK293 PPARg-UAS-bla, beta-lactamase ratio, 16 h, percent of rosiglitazone response, DMSO as zero; series mostly up to 76.7 µM.
Peroxisome proliferator-activated receptor gamma (Homo sapiens), sequence (P37231 whole entry, looked up): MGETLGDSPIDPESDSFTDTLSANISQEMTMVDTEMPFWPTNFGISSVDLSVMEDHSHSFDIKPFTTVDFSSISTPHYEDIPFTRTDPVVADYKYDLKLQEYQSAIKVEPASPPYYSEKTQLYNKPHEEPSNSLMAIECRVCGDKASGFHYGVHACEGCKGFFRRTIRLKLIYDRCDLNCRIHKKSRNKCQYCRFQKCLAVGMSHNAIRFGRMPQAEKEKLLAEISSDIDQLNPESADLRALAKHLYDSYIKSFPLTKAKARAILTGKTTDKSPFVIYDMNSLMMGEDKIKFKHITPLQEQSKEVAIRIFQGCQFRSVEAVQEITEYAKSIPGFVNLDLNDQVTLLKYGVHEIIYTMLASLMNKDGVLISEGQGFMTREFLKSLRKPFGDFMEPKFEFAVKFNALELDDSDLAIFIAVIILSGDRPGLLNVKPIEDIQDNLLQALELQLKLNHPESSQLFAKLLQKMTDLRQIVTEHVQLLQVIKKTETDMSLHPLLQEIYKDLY
Summary of the method: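 Cells were plated and held 6–6.5 h at 37 C, then compounds were added as a titration series. After a further 16 h, CCF4 dye was loaded for 2 h at room temperature and emission at 460/530 nm recorded.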
For CC(C)CCCCCCCCCCCCCCC(=O)O, the outcome was “inactive”.
For CCCCCCCCCCCCc1ccccc1, the outcome was “inactive”.
For CCOC(=O)c1ccccc1C, the outcome was “inactive”.
For CCCC/C=C\CCCCCCCCCC=O, the outcome was “inactive”.
CCC(O)OCCCOC (configuration not stated) was tested, and the outcome was “inactive”.
C=CCCCCCCCCCC was tested, and the outcome was “inactive”.
With CC(C)(N=C=O)c1cccc(C(C)(C)N=C=O)c1 the outcome was “inactive”.
CCCCCCCC/C=C\CCCCCCCCO was tested, and the outcome was “inactive”.
CCCCCCCCCCCCCCCO was tested, and the outcome was “inactive”.
COc1cc(Cl)c(OC)cc1N was tested, and the outcome was “inactive”.
With Cc1ccc(C(C)(C)C)c(O)c1 the outcome was “inactive”.
CCOC(=O)NCCOc1ccc(Oc2ccccc2)cc1 was tested, and the outcome was “inactive”.
In the case of O=C(O)CCCCCCC(=O)O, the outcome is reported as “inactive”.
CC(C)CCCCOC(=O)c1ccccc1C(=O)OCCCCC(C)C was tested, and the outcome was “inactive”.
For COCCOCCOCCOC, the outcome was “inactive”.
CCOCCOCCOC(C)=O was tested, and the outcome was “inactive”.
In the case of CCOCCOCCOCC, the outcome is reported as “inactive”.
With CCOc1ccc(NC(=O)OC(C)C)cc1OCC the outcome was “inactive”.
For CCCCCCC(C)(C)S, the outcome was “inactive”.
In the case of CC(C)Nc1nc(N)nc(Cl)n1, the outcome is reported as “inactive”.
With CCC(C)OC(=O)N1CCCCC1CCO (configuration not stated) the outcome was “inactive”.
With CCCCCCCCCC(=O)OC the outcome was “inactive”.
